Experimental data from PubChem BioAssay (EPA / NIEHS).
Values joined by “and” are separate entries in the source; they are usually repeats but may differ in a detail not shown here. Equal entries are not always repeated. Results filed as inconclusive are left out. More than one record can exist for a structure, and the calls need not agree. Active and inactive are the calls of the source. Rule for the calls, unless noted: active = hit-call score of the fitted dose curve at least 0.9, where 1 is the maximum; inactive = score below 0.9.

Experiments:
[1] = ATG_TAL_CIS: Attagene CIS-FACTORIAL HepG2 Assay for human TAL Basal Promoter (AID 2282966); conditions: HepG2 Attagene cis-factorial TAL promoter reporter; actives raise or lower the signal;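 note: background control endpoint measuring basal TAL promoter reporter mRNA not a specific factor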
Outline: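 In this cell-based multiplex, HepG2 liver cells bearing cis-promoter reporter constructs are dosed for 24 hours. Total RNA is reverse-transcribed and amplified, labelled fragments are sized by capillary electrophoresis, and signal changes are fitted bidirectionally versus DMSO.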

[2] = ATG_TGFb_CIS: Attagene CIS-FACTORIAL HepG2 Assay for human Transforming Growth Factor (TGF) (AID 2282967); conditions: HepG2 Attagene CIS TGFb reporter, mRNA transcription; actives raise or lower the signal
Outline: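 Endogenous TGFB1-linked transcription factor activity read as reporter mRNA via RT-PCR and capillary electrophoresis, 24 h after dosing transiently transfected HepG2 cells. Gain or loss of signal fitted relative to DMSO.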

[3] = ATG_VDRE_CIS: Attagene CIS-FACTORIAL HepG2 Assay for human Vitamin D Receptor Element (VDRE) (AID 2282968); conditions: HepG2 VDRE cis-reporter transcription, actives raise or lower the signal
Outline: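 In transiently transfected HepG2 liver cells, gain or loss of reporter mRNA after 24 h exposure is scored relative to DMSO, using fluorescence detection by capillary electrophoresis of RT-PCR products.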

[4] = target: Nuclear receptor subfamily 1 group I member 3 (Homo sapiens) (UniProt Q14994); test: ATG_CAR_TRANS: Attagene TRANS-FACTORIAL HepG2 Assay for human Constitutive Androstane Receptor (CAR) (AID 2282969; active = hit-call score of the fitted dose curve at least 0.9, where 1 is the maximum;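 note: activators raise reporter mRNA above DMSO so AC50 marks induction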); conditions: HepG2 Attagene TRANS-FACTORIAL CAR reporter
Outline: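 Readout is reporter mRNA induction, quantified by fluorescent primer extension and capillary electrophoresis after RT-PCR. Cells were HepG2 transiently carrying chimeric NR-Gal4 constructs with GAL4-UAS reporters, treated for 24 h; activity scored upward from DMSO.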

[5] = target: Estrogen receptor (Homo sapiens) (UniProt P03372); test: ATG_ERa_TRANS: Attagene TRANS-FACTORIAL HepG2 Assay for human Estrogen Receptor alpha (ERa) (AID 2282970; active = hit-call score of the fitted dose curve at least 0.9, where 1 is the maximum); conditions: HepG2 Attagene TRANS ERa GAL4 reporter, mRNA
Outline: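 After 24 h of compound treatment, RNA from HepG2 cells bearing transfected GAL4-UAS reporter constructs is converted to cDNA, amplified and fluorescently labelled. Capillary electrophoresis resolves the ERa-linked reporter; DMSO serves as negative control.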

[6] = target: X-box-binding protein 1 (Homo sapiens) (UniProt P17861); test: ATG_Xbp1_CIS: Attagene CIS-FACTORIAL HepG2 Assay for human X-box Binding Protein 1 (XBP1) (AID 2282972); conditions: HepG2 XBP1 cis-element reporter, Attagene multiplex; actives raise or lower the signal
Outline: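 HepG2, transient MRTU transfection (cis-promoter driven), 24 h compound exposure. Total RNA → oligo(dT) RT → PCR → 6-FAM labeling → HpaI cut → CE. Bidirectional fit vs DMSO.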

[7] = ATG_M_19_TRANS: Attagene TRANS-FACTORIAL HepG2 Assay for M19 Transcription Factor (Internal Marker) (AID 2282974; active = hit-call score of the fitted dose curve at least 0.9, where 1 is the maximum); conditions: HepG2 Attagene TRANS-FACTORIAL M19 internal marker reporter
Outline: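 Cells: human HepG2, transiently transfected with multiplexed reporter transcription units. Exposure: 24 h. Detection: RT-PCR of reporter mRNA with capillary electrophoresis. Analysis: gain-of-signal vs DMSO.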

[8] = ATG_GAL4_TRANS: Attagene TRANS-FACTORIAL HepG2 Assay for GAL4 (Internal Marker) (AID 2282976; active = hit-call score of the fitted dose curve at least 0.9, where 1 is the maximum); conditions: HepG2 Attagene TRANS GAL4 internal marker reporter
Outline: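 RT-PCR/capillary electrophoresis readout of reporter mRNA. HepG2, transient MRTU transfection (GAL4-UAS reporters), 24 h compound exposure. Background-control endpoint, positive direction vs DMSO baseline.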

[9] = target: Oxysterols receptor LXR-alpha (Homo sapiens) (UniProt Q13133); test: ATG_LXRa_TRANS: Attagene TRANS-FACTORIAL HepG2 Assay for human Liver X Receptor alpha (LXRa) (AID 2282980; active = hit-call score of the fitted dose curve at least 0.9, where 1 is the maximum); conditions: HepG2 Attagene TRANS reporter, LXRa transactivation
Outline: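 Read-out: reporter transcript levels by RT-PCR plus capillary electrophoresis, fluorescence intensity. Transiently transfected HepG2, exogenous NR-GAL4 chimera, GAL4-UAS reporters; 24 h compound exposure. Activity = increase over DMSO negative control.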

[10] = ATG_M_32_TRANS: Attagene TRANS-FACTORIAL HepG2 Assay for M32 Transcription Factor (Internal Marker) (AID 2282984; active = hit-call score of the fitted dose curve at least 0.9, where 1 is the maximum;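 note: transcript level of a background control reporter unit measured by RT-PCR and capillary electrophoresis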); conditions: HepG2 Attagene TRANS M32 internal marker reporter
Outline: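 Using transiently transfected HepG2 cells exposed to test chemicals for 24 h, reporter transcripts are converted to labelled cDNA fragments and quantified by capillary electrophoresis. DMSO defines the activity baseline.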

[11] = target: Transcriptional activator Myb (Homo sapiens) (UniProt P10242); test: ATG_Myb_CIS: Attagene CIS-FACTORIAL HepG2 Assay for human Myeloblastosis (Myb) Proto-Oncogene Transcription Factor (AID 2282986); conditions: HepG2 Attagene CIS-FACTORIAL Myb reporter transcription; actives raise or lower the signal
Outline: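 Steps: transfect HepG2 with cis-regulated reporter units; dose with chemical for 24 h; isolate RNA, reverse-transcribe, PCR-amplify and FAM-label reporter sequences; digest with HpaI; resolve by capillary electrophoresis. Activity fitted in both directions relative to DMSO.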

[12] = target: Nuclear respiratory factor 1 (Homo sapiens) (UniProt Q16656); test: ATG_NRF1_CIS: Attagene CIS-FACTORIAL HepG2 Assay for human Nuclear Respiratory Factor 1 (NRF1) Orphan Gene (AID 2282987); conditions: HepG2 NRF1 cis-element reporter, Attagene multiplex; actives raise or lower the signal
Outline: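 Fluorescence intensity of labelled reporter cDNA fragments, resolved by capillary electrophoresis, served as readout for NRF1 cis-element activity. Transiently transfected HepG2 cells were dosed for 24 hours; activity in either direction was fitted against DMSO negative control.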

[13] = target: Glucocorticoid receptor (Homo sapiens) (UniProt P04150); test: ATG_GR_TRANS: Attagene TRANS-FACTORIAL HepG2 Assay for human Glucocorticoid Receptor (GR) (AID 2282978; active = hit-call score of the fitted dose curve at least 0.9, where 1 is the maximum;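 note: activators score as hits since higher reporter transcript over DMSO is fitted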); conditions: HepG2 Attagene TRANS GR reporter, mRNA transcription
Outline: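 In this trans-factorial format, exogenous NR-GAL4 chimeric proteins in transfected HepG2 cells regulate GAL4-UAS reporter transcription. After 24 h treatment, reporter mRNA induction relative to DMSO is read by RT-PCR and capillary electrophoresis.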

[14] = target: Hepatocyte nuclear factor 4-alpha (Homo sapiens) (UniProt P41235); test: ATG_HNF4a_TRANS: Attagene TRANS-FACTORIAL HepG2 Assay for human Hepatocyte Nuclear Factor 4 alpha (HNF4a) (AID 2282982; active = hit-call score of the fitted dose curve at least 0.9, where 1 is the maximum); conditions: HepG2 HNF4a transactivation reporter, mRNA readout
Outline: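 Transfected HepG2 reporter cells are dosed for 24 h; reporter RNA is reverse-transcribed, amplified, fluorescently labelled and HpaI-digested before CE sizing. Positive-direction fit against DMSO.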

[15] = ATG_M_06_TRANS: Attagene TRANS-FACTORIAL HepG2 Assay for M06 Transcription Factor (Internal Marker) (AID 2282983; active = hit-call score of the fitted dose curve at least 0.9, where 1 is the maximum); conditions: HepG2 Attagene TRANS M06 internal marker reporter
Outline: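 After a 24 h chemical treatment of transfected HepG2, RNA underwent DNase I treatment, reverse transcription and reporter-specific PCR; labelled, HpaI-digested products were sized by capillary electrophoresis. Signal increase relative to DMSO defined activity.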

[16] = target: Steroid hormone receptor ERR1 (Homo sapiens) (UniProt P11474); test: ATG_ERRa_TRANS: Attagene TRANS-FACTORIAL HepG2 Assay for human Estrogen-Related Receptor alpha (ERRa) (AID 2282971; active = hit-call score of the fitted dose curve at least 0.9, where 1 is the maximum); conditions: HepG2 Attagene TRANS reporter, ERRa transactivation
Outline: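 Transfected HepG2, 24 h dosing, ERRa-Gal4 chimera driving GAL4-UAS reporter. Readout: reporter mRNA via RT-PCR plus capillary electrophoresis (fluorescence). Positive direction vs DMSO control.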

[17] = target: Oxysterols receptor LXR-beta (Homo sapiens) (UniProt P55055); test: ATG_LXRb_TRANS: Attagene TRANS-FACTORIAL HepG2 Assay for human Liver X Receptor beta (LXRb) (AID 2282981; active = hit-call score of the fitted dose curve at least 0.9, where 1 is the maximum); conditions: HepG2 Attagene TRANS GAL4-LXRb reporter, mRNA
Outline: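 Cells: HepG2, transiently transfected with GAL4-UAS reporter units plus LXRb-Gal4 fusion. Treatment: 24 h. Detection: reporter mRNA by RT-PCR, 6-FAM labelling, HpaI digestion, capillary electrophoresis.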

[18] = target: Nuclear receptor subfamily 4 group A member 2 (Homo sapiens) (UniProt P43354); test: ATG_NURR1_TRANS: Attagene TRANS-FACTORIAL HepG2 Assay for human Nuclear Receptor Related Protein 1 (NURR1) (AID 2282985; active = hit-call score of the fitted dose curve at least 0.9, where 1 is the maximum); conditions: HepG2 Attagene TRANS reporter, mRNA readout
Outline: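 Cells: HepG2, transiently transfected. Exposure: 24 h. Detection: fluorescence of labelled RT-PCR products separated by capillary electrophoresis; upward fit versus DMSO.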

[19] = target: Bile acid receptor (Homo sapiens) (UniProt Q96RI1); test: ATG_FXR_TRANS: Attagene TRANS-FACTORIAL HepG2 Assay for Farnesoid X Receptor (FXR) (AID 2282979; active = hit-call score of the fitted dose curve at least 0.9, where 1 is the maximum;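 note: hits raise reporter mRNA above DMSO so AC50 marks FXR activation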); conditions: HepG2 Attagene TRANS FXR-GAL4 reporter transcription
Outline: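 Read-out: fluorescent reporter transcripts quantified by capillary electrophoresis after RT-PCR of total RNA. Source cells were HepG2 transiently carrying chimeric NR-GAL4 plus GAL4-UAS reporter units, dosed 24 h. Activity fitted upward relative to DMSO baseline.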

[20] = target: Estrogen-related receptor gamma (Homo sapiens) (UniProt P62508); test: ATG_ERRg_TRANS: Attagene TRANS-FACTORIAL HepG2 Assay for human Estrogen-Related Receptor gamma (ERRg) (AID 2282977; active = hit-call score of the fitted dose curve at least 0.9, where 1 is the maximum;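 note: hits increase reporter signal over DMSO so potencies reflect activators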); conditions: HepG2 Attagene TRANS reporter, ERRg transactivation
Outline: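 Transient HepG2 transfectants, 24 h compound exposure, GAL4-UAS reporter mRNA by RT-PCR/6-FAM labelling/capillary electrophoresis; positive direction vs DMSO.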

Measured: AC50

Glucocorticoid receptor (Homo sapiens), sequence (P04150 whole entry, looked up, the tested form may be a part): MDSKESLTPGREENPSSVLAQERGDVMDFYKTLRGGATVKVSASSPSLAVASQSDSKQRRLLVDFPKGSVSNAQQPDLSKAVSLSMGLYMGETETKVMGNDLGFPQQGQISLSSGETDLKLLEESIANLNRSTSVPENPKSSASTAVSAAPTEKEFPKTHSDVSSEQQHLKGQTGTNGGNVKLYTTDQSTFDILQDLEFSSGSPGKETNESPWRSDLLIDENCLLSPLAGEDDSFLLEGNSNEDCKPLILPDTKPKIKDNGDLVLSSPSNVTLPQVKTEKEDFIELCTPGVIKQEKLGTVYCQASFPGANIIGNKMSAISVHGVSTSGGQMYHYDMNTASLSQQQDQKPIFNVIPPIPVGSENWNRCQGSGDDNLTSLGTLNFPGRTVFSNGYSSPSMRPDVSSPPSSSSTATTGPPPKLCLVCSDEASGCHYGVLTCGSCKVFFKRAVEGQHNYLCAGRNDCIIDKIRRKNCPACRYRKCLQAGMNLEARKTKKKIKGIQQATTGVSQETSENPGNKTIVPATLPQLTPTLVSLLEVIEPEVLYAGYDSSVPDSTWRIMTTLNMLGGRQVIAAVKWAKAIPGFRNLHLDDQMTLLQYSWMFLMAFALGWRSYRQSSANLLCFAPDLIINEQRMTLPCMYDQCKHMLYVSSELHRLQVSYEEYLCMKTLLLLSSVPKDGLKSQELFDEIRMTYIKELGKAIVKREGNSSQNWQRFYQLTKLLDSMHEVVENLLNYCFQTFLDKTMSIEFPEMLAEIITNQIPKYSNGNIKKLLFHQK
Oxysterols receptor LXR-beta (Homo sapiens), sequence (P55055 whole entry, looked up, the tested form may be a part): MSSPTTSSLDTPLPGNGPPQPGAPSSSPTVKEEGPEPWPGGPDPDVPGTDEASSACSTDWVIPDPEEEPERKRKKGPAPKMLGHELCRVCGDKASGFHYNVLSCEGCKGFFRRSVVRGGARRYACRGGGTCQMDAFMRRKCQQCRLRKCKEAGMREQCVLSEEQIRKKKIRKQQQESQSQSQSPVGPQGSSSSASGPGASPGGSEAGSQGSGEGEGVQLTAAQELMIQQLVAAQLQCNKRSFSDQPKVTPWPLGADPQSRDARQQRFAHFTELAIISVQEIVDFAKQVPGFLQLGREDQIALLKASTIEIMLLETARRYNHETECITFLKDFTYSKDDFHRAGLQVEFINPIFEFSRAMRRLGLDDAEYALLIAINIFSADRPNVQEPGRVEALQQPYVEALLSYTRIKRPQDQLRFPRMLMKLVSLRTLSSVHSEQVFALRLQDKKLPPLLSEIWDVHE
Nuclear respiratory factor 1 (Homo sapiens), sequence (Q16656 whole entry, looked up, the tested form may be a part): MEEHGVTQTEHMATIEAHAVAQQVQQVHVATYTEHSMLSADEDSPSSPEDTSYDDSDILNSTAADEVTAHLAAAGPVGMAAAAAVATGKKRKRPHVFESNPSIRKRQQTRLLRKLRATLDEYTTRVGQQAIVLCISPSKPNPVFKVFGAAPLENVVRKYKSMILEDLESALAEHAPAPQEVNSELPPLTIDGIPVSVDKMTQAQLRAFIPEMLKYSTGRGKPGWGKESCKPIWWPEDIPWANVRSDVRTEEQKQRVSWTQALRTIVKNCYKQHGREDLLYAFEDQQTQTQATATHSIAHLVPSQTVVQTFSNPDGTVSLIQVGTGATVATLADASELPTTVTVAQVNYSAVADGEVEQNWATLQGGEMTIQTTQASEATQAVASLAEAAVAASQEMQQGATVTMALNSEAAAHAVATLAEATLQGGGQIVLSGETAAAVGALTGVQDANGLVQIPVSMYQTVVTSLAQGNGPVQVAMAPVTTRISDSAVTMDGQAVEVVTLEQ
Transcriptional activator Myb (Homo sapiens), sequence (P10242 whole entry, looked up): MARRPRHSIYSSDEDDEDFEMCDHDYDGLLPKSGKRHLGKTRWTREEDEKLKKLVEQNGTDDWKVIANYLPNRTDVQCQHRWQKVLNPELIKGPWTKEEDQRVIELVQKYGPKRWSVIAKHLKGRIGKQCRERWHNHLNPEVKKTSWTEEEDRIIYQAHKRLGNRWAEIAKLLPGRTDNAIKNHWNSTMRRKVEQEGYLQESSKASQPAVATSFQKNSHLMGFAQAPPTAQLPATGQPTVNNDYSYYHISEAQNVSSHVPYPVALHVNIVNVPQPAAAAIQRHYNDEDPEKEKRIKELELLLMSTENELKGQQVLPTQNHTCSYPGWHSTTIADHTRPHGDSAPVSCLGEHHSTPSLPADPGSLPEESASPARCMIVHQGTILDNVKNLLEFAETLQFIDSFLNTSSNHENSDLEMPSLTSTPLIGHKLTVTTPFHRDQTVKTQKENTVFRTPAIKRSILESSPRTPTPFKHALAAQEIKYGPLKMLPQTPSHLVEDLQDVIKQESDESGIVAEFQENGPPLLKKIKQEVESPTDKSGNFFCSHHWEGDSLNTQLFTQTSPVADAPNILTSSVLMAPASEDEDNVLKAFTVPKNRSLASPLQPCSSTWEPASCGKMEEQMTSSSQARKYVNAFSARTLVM
Bile acid receptor (Homo sapiens), sequence (Q96RI1 whole entry, looked up, the tested form may be a part): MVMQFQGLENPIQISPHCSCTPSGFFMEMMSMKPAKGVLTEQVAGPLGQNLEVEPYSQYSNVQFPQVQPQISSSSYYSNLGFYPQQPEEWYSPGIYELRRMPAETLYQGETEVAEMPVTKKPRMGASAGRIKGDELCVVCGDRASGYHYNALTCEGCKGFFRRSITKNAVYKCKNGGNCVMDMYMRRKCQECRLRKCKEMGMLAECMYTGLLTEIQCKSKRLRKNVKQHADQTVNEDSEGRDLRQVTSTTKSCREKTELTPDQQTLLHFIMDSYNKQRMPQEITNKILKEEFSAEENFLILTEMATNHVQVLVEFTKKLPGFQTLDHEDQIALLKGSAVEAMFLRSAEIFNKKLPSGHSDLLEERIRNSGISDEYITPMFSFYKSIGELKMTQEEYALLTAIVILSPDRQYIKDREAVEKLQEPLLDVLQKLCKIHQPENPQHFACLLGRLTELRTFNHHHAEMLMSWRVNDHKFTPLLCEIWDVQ
Nuclear receptor subfamily 4 group A member 2 (Homo sapiens), sequence (P43354 whole entry, looked up): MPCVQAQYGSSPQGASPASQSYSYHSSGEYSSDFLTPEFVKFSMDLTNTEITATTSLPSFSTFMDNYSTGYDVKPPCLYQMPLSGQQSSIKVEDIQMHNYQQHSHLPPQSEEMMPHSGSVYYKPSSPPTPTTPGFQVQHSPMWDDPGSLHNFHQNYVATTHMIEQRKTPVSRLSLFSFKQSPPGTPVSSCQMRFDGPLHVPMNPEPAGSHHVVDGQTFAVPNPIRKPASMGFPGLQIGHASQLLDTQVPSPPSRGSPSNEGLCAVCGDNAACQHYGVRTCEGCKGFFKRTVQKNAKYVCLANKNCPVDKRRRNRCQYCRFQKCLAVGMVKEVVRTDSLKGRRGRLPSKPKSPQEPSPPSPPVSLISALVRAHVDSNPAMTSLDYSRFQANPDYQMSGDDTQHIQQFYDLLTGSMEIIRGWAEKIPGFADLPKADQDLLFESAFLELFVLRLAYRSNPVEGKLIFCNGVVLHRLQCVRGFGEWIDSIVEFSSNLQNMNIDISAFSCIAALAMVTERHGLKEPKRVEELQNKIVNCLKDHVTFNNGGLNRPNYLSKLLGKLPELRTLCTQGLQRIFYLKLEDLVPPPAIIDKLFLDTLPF
Nuclear receptor subfamily 1 group I member 3 (Homo sapiens), sequence (Q14994 whole entry, looked up, the tested form may be a part): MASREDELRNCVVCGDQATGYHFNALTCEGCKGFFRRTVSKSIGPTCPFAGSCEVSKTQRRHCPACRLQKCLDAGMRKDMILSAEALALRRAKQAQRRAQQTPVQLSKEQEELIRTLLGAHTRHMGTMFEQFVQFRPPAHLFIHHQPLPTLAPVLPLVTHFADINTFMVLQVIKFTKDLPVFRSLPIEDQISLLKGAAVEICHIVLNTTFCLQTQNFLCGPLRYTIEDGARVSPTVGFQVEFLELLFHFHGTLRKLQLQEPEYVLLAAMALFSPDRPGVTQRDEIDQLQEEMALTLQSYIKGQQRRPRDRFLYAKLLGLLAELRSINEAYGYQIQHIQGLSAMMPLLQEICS
Oxysterols receptor LXR-alpha (Homo sapiens), sequence (Q13133 whole entry, looked up, the tested form may be a part): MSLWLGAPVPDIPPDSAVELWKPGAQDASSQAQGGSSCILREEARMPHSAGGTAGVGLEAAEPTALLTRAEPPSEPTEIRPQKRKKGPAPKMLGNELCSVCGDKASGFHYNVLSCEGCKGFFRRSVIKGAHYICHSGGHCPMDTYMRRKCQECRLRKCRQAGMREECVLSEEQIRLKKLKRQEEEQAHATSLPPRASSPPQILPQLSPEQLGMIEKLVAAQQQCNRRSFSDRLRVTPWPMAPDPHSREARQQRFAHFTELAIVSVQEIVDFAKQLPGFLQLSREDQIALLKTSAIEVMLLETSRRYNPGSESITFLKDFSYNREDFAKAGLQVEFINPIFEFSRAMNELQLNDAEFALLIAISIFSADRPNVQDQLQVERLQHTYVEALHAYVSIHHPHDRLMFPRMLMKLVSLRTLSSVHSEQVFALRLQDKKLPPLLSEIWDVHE
Estrogen receptor (Homo sapiens), sequence (P03372 whole entry, looked up, the tested form may be a part): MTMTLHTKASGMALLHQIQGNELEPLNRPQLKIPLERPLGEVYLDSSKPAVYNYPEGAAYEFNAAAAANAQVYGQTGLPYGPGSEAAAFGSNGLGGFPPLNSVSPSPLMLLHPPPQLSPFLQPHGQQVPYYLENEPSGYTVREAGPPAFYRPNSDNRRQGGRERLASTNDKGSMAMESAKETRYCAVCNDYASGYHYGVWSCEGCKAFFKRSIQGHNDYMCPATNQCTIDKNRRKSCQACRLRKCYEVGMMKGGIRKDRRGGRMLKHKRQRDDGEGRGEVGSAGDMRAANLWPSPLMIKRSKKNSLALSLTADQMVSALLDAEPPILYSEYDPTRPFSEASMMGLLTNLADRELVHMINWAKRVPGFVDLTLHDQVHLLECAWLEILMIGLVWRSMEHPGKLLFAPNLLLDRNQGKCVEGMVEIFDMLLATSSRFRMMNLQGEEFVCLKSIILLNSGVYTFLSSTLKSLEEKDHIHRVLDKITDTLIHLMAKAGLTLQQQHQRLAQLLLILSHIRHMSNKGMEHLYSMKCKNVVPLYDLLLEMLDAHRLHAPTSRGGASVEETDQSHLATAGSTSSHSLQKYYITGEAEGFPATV

O=C(NS(=O)(=O)/C=C/c1cccs1)c1ccc(F)cc1Br
inactive: [1] | [2] | [3] | [4] | [5] | [6] | [7] | [8] | [9] | [10] | [11] | [12]

CCCCCCCCCCCCCCCCO
inactive: [1] | [2] | [3] | [4] | [5] | [6] | [13] | [14] | [15] | [11] | [12]

CCCC[C@H]1CN(CC2CCOCC2)C(=O)OC12CCN(C1(C)CCN(C(=O)c3c(C)ncnc3C)CC1)CC2
inactive: [1] | [2] | [3] | [4] | [16] | [6] | [7] | [9] | [17] | [18] | [11] | [12]

CC(=O)O[C@]1(C(C)=O)CC[C@H]2[C@@H]3C=C(Cl)C4=CC(=O)[C@@H]5C[C@@H]5[C@]4(C)[C@H]3CC[C@@]21C
inactive: [1] | [2] | [3] | [6] | [7] | [8] | [9] | [17] | [14] | [15] | [18] | [11] | [12]
active: [1] 47.7 µM | [3] 24.1 µM | [6] 45.5 µM and 51.8 µM and 43 µM | [11] 50.8 µM | [12] 26.8 µM

Cc1c(C)c2c(c(C)c1O)CCC(C)(COc1ccc(CC3SC(=O)NC3=O)cc1)O2 (stereo not drawn)
inactive: [1] | [2] | [4] | [5] | [6] | [7] | [18] | [11] | [12]
active: [3] 13.9 µM | [19] 17.4 µM

COc1ccc(OC(F)(F)F)cc1CN[C@H]1CCCN[C@H]1c1ccccc1
active: [3] 4.99 µM
inactive: [1] | [2] | [4] | [5] | [6] | [7] | [17] | [14] | [15] | [18] | [11] | [12]

CCCCc1nc2cccnc2n1Cc1ccc(-c2ccccc2-c2nnn[nH]2)cc1
inactive: [1] | [2] | [3] | [4] | [5] | [6] | [7] | [13] | [19] | [9] | [17] | [11] | [12]

O=C(N[C@@H](c1ccccc1)[C@@H]1CCCCN1)c1cccc(C(F)(F)F)c1Cl
inactive: [1] | [2] | [5] | [16] | [8] | [20] | [19] | [9] | [17] | [15] | [11]
active: [3] 20.4 µM | [6] 33 µM | [12] 56.9 µM

CCCCC(CC)CO (stereo not drawn)
inactive: [1] | [2] | [3] | [4] | [6] | [13] | [19] | [17] | [14] | [15] | [18] | [11] | [12]

OCC(CO)n1cnc(-c2ccc(F)cc2)c1-c1ccnc(Oc2ccccc2)n1
inactive: [1] | [2] | [3] | [4] | [6] | [7] | [13] | [17] | [15] | [11] | [12]
